PD-1 reversal = activators reversing PD-1 mediated T-cell inhibition, primary screen, luminescence, primary human CD4 T cells, PD-L1 beads | CellTiter-Glo 96 h | activation, % (no concentration beside the values) | 29,000 tested, under 10 active | AID 2316, 2010; call rule not given here;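 further: 0% = median vehicle wells and 100% = positive control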
ROS inducer = ROS inducers in U2OS cancer cells, primary screen, cell-based, H2DCF-DA fluorescence; U2OS ROS induction; ROS induction (% of piperlongumine), % at 10 µM; 2% of 46,000 active; AID 624156, 2012; in the data active means ROS induction above about 79%, passing the limit was not always enough;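 further: 0% = DMSO vehicle median and 100% = reference compound median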
YB-1 expr inh = inhibitors of YB-1 gene expression, primary screen, cell-based, fluorescence | U2OS, qRT-PCR YB-1 vs CDIP delta delta Cp, 16 h; stronger effect = higher value; zero = DMSO, each unit about twofold | delta delta Cp (YB-1 minus CDIP) (test concentration not listed) | 0.37% of 30,000 active | AID 434959, 2010;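 active means delta delta Cp rounded down to an integer at or above 3, about 3 SD of DMSO wells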;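 further: higher means less YB-1 transcript or more CDIP transcript relative to DMSO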
* = called active by the depositor; u = inconclusive; x = no result shown. This is a sample that favours compounds with a hit; in the whole collection about 2.3% have one here.

SMILES	PD-1 reversal	ROS inducer	YB-1 expr inh
Cc1[nH]c(=O)[nH]c(=O)c1S(=O)(=O)N1c2ccccc2CC1C (stereo not given)	x	8	x
COc1ccc(NC(=O)Nc2ccc3c(c2)CC(=O)N([C@H](C)CO)C[C@@H](C)[C@H](CN(C)Cc2ccc(C(F)(F)F)cc2)O3)cc1	x	11	-0.18
CCOC(=O)c1c(CN2CCCCC2)n(-c2ccccc2)c2cc(Br)c(OC)cc12	-1	121*	0.22
c1ccc2c(CSc3nc4ccccc4s3)cccc2c1	x	9	x
COc1ccc(C#Cc2cnc3c(c2)C(=O)N([C@H](C)CO)C[C@H](C)[C@H](CN(C)S(C)(=O)=O)O3)cc1OC	x	51	-0.38
Cc1noc(C)c1S(=O)(=O)Nc1ccc2c(c1)CC(=O)N([C@H](C)CO)C[C@@H](C)[C@H](CN(C)CC1CCCCC1)O2	0	109*	0.4
COc1ccccc1CCNC(=O)c1c(-c2c(F)cccc2Cl)noc1C	-1	-4	x
COc1ccc(OC)c(C(O)CNC(=O)CN)c1 (stereo not given)	x	122*	-0.42
C[C@@H]1CN([C@@H](C)CO)C(=O)c2cccc(NS(=O)(=O)c3ccc(F)cc3)c2O[C@@H]1CN(C)Cc1ccc(-c2ccccc2)cc1	-1	64	0.52
CCOC(=O)Cn1cc(/C=C2\C(=O)NC(=O)N(c3ccc(F)cc3)C2=O)c2ccccc21	x	44	x
c1ccc(-c2csc(N3CCC(c4ccccc4)C3)n2)cc1 (stereo not given)	x	-1	x
O=C1O[C@@H](c2ccccc2)[C@@H](c2ccccc2)N2[C@@H](c3ccccc3OCCO)[C@]3(C(=O)Nc4ccc(C#CCCO)cc43)[C@@H](C(=O)N3CCN(c4ncccn4)CC3)[C@H]12	x	94*	-0.47
COC(=O)c1c(NC(=O)COc2ccccc2)sc(C(N)=O)c1C	-2	u	x
CC(C)(C)c1ccc(NC(=O)Nc2ccc3c(c2)OCCO3)cc1	x	-4	x
C=CCSc1nnc2c(n1)OC(c1ccc(-c3ccc(F)cc3)o1)N(C(C)=O)c1ccccc1-2 (stereo not given)	0	118*	0.17
O=C(O)c1ccc(CSC2CCCCC2)cc1	x	-13	x
Cn1cc(C2=C(c3cn(CCCSC(=N)N)c4ccccc34)C(=O)NC2=O)c2ccccc21	-9	76*	0.53
O=C1O[C@H](c2ccccc2)[C@H](c2ccccc2)N2[C@H]1[C@@H](C(=O)O)[C@]1(C(=O)Nc3ccc(C#CC4(O)CCCCCC4)cc31)[C@H]2c1ccc(O)cc1	x	-4	0.26
C[C@@H]1CCCCO[C@@H](CN(C)S(=O)(=O)c2ccccc2)[C@@H](C)CN([C@H](C)CO)C(=O)c2cc(NC(=O)c3ccccc3)ccc2O1	x	132*	-0.19
Cc1nccc(-c2nn(-c3ccc(F)cc3)ccc2=O)n1	x	-6	x
CCNC(=S)N1N=C2c3ccccc3CCC2C1c1ccc(F)cc1 (stereo not given)	-1	101*	0.34
COC(=O)C1=CN(C(CC(C)C)C(=O)OC)C=C(C(=O)OC)C1c1ccc(Br)cc1 (stereo not given)	-2	95*	-0.57
Cc1ccc(-c2nnc(SCC(=O)Nc3ccc(Br)c(C)c3)n2C)cc1	0	2	x
COC(=O)c1c(NC(=S)NC(=O)c2ccccc2)sc2c1CCCC2	x	-9	x
CC(=O)N(CN1C(=O)c2ccccc2C1=O)c1ccccc1C	0	43	-0.27
SMILES	PD-1 reversal	ROS inducer	YB-1 expr inh
COc1ccc(Br)cc1CNC(=O)c1cc(-c2ccccc2)n(C)c1C	x	-16	x
Cc1noc(C)c1NC(=O)N(C)C[C@H]1Oc2ccc(NC(=O)NC3CCCCC3)cc2CC(=O)N([C@@H](C)CO)C[C@@H]1C	0	104*	0.19
Nc1ncnc(Sc2nc3ccccc3s2)c1[N+](=O)[O-]	-12	100*	x
CC(C)NC(=O)Nc1ccc2c(c1)CC(=O)N([C@@H](C)CO)C[C@H](C)[C@H](CN(C)C(=O)Nc1ccc(F)cc1)O2	0	111*	-0.68
CN(C)CCN(C(=O)C1CCCCC1)c1nc2ccc(Br)cc2s1	x	94*	x
C[C@@H]1CCCCO[C@H](CN(C)C(=O)CCC(F)(F)F)[C@@H](C)CN([C@H](C)CO)C(=O)c2cc(NC(=O)CCC(F)(F)F)ccc2O1	x	31	-0.44
COc1ccc2c(c1)c(/C=C/c1nc3ccc(I)cc3c(=O)n1CCCO)c(C)n2C	0	u	x
C[C@H](CO)N1C[C@H](C)[C@H](CN(C)S(=O)(=O)c2ccc(Cl)cc2)Oc2c(NC(=O)NC3CCCCC3)cccc2C1=O	-11	97*	0.23
N#Cc1cc(Oc2ccc(C(=O)c3ccccc3)cc2)nc2ccccc12	x	12	x
C[C@H]1CN([C@@H](C)CO)C(=O)c2cccc(NC(=O)Nc3ccc(F)cc3)c2O[C@@H]1CN(C)Cc1ccc(-c2ccccc2)cc1	x	58	0.18
CC(C)(O)[C@@H]1Cc2cc3ccc(=O)oc3cc2O1	x	-3	0.2
CCCCc1nc2sc3c(NCc4ccccc4)ncnc3c2c2c1COC(C)(C)C2	x	-9	x
CCOC(=O)C(C)Sc1ncnc2c1nnn2-c1ccc(OC)cc1 (stereo not given)	x	179*	x
NCCCCCCNC(=O)[C@@H]1C[C@@H]2C(=O)NCC(=O)N2[C@@H]1c1cccc(OCCO)c1	x	8	0.081
CCOC(=O)c1c(-c2ccccc2)oc2ccc(O)c(CSCC(=O)Nc3ccccc3)c12	-1	20	9.6*
Cc1ccc2c(c1)c1nnc(SCCN3CCOCC3)nc1n2C	-1	4	x
COc1ccc(C#Cc2ccc3c(c2)[C@]2(C(=O)N3)[C@H](C(=O)N3CCN(c4ncccn4)CC3)[C@H]3C(=O)O[C@H](c4ccccc4)[C@H](c4ccccc4)N3[C@@H]2c2ccccc2OCCO)cc1	x	28	0.29
C[C@H](CO)N1C[C@H](C)[C@H](CN(C)CC2CCCCC2)Oc2ccc(NC(=O)Cc3ccccc3)cc2CC1=O	x	-3	0.35
Cc1cc(NCCO)n2c(nc3ccccc32)c1C#N	x	7	x
COc1ccc(-n2c(SCC(=O)Nc3cc(NC(C)=O)ccc3OC)nc3ccccc3c2=O)cc1	-2	4	x
COc1ccc(C(CC(=O)NCc2ccc(C)cc2)N2Cc3ccccc3C2=O)cc1OC (stereo not given)	x	1	x
CC(=O)OC1/C=C(/C(=O)O)CC/C=C(/C)C(=O)/C=C\C1(C)C (stereo not given)	-8	90*	0.044

Screening data: PubChem, Broad Institute
